Drawing on PubChem BioAssay, this text covers inhibition for 39 molecules.

Activity calls are given as the source filed them. The rule behind the calls is not given here.

For the experiment, the target named is Pantothenate synthetase (Mycobacterium tuberculosis (strain ATCC 25618 / H37Rv)) (UniProt P9WIL5). The experiment in a line: Recombinant Mtb pantothenate synthetase (PanC) inhibitors, coupled enzyme, confirmatory (AID 375).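 Note: 0% = full reaction with vehicle and 100% = no enzyme background.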 The note with it: coupled enzyme assay; at 10 µM, stronger effect = higher value.
Pantothenate synthetase (Mycobacterium tuberculosis (strain ATCC 25618 / H37Rv)), sequence (P9WIL5 whole entry, looked up): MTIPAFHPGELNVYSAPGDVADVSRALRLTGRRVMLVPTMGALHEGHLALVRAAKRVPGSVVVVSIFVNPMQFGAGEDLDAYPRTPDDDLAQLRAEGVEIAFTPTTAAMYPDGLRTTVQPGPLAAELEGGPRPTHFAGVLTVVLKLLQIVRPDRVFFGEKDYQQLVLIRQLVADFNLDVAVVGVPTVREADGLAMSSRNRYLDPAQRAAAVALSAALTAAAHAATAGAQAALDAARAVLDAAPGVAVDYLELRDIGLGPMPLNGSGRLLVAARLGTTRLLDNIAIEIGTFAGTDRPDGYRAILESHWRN
As usually defined, the inhibition is the change of the read-out against control, counted positive when it falls. As for `O=S(=O)(c1cccc2cnccc12)N1CCCNCC1`, the inhibition is 3% (inactive).
As to `COc1cc(C(=O)Nc2ccc(-n3cnnn3)c(C)c2)cc(OC)c1OC`, the inhibition is 0% (inactive).
With `O=C(CN(c1ccccc1)S(=O)(=O)c1ccccc1)N1CCN(Cc2ccc3c(c2)OCO3)CC1`, the inhibition was 0% (inactive).
Consider `CSCCC(NC(=O)c1ccco1)C(=O)OC(C)C(=O)NC(=O)NC1CCCCC1` (centres undefined), for which the inhibition is 0% (inactive).
In the case of `COc1ccc(-c2nnc(-c3cccs3)o2)cc1OC`, the inhibition is 0% (inactive).
The same measure for `O=C(c1ccccc1-c1ccccc1)N1CCN(c2ccccn2)CC1`: 0% (inactive); for `COc1ccc(-c2ccc(-c3nnc(-c4ccncc4)o3)cc2)cc1`: 4% (inactive).
For `CC(=O)c1ccc(OCC(O)CN2CCN(Cc3ccc4c(c3)OCO4)CC2)cc1` (centres undefined), the inhibition was 3% (inactive).
The same measure for `Cc1cccc(NC(=O)C2CCCN(C(=O)Nc3ccccc3)C2)c1C` (centres undefined): 2% (inactive); for `COc1ccccc1N=Cc1nc(-c2ccccc2)oc1OC(C)=O`: 0% (inactive).
`CC(=O)Nc1c(C(=O)C2CC2)oc2ccccc12`: the inhibition is 3% (inactive).
The same measure for `CC[N+](C)(C)Cc1ccccc1Br`: 0% (inactive); for `CCOc1cc(C(=O)N(C)Cc2cc3cc(OC)ccc3[nH]c2=O)cc(OCC)c1OCC`: 0% (inactive).
The same measure for `CCCn1c(SCC(=O)Nc2ccccc2C(=O)OCC)nc2c1c(=O)n(C)c(=O)n2C`: 0% (inactive); for `COc1ccccc1NC(=O)CSc1nnc(-c2ccncc2)n1CC1CCCO1` (centres undefined): 0% (inactive).
Take `COCCNC(=O)c1c(N)n(/N=C/c2cccs2)c2nc3ccccc3nc12`: the inhibition was 0% (inactive).
Turning to `COc1ccc(/C(O)=C2/C(=O)C(=O)N(CCN(C)C)C2c2ccccn2)cc1OC` (centres undefined), the inhibition is 0% (inactive).
For the molecule `O=C(Nc1nccs1)c1cccc(NC(=O)C2CC2)c1`, the inhibition is 6% (inactive).
As to `CCN(CC)S(=O)(=O)c1ccc2c(c1)c(=O)c(C(=O)NCCOC)cn2C`, the inhibition was 1% (inactive).
On to `CC(=O)Nc1cccc(NC(=O)C2CCCN2C(=O)Nc2ccc(C)cc2)c1` (centres undefined), for which the inhibition is 0% (inactive).
Take `CCn1c(Cc2ccc(OC)cc2)nnc1SCC(=O)Nc1cccc(C(=O)OC)c1`: the inhibition is 5% (inactive).
On to `CCn1cc(C(=O)NCCN(C)CCc2ccccc2)c(=O)c2cc(S(=O)(=O)N(C)C)ccc21`, for which the inhibition was 4% (inactive).
With `CCc1nnc(NC(=O)c2cc3c(s2)CCCCC3)s1`, the inhibition is 0% (inactive).
As for `CC(C)(C)N=C1NC(=NC(C)(C)C)c2ccccc21`, the inhibition was 0% (inactive).
As to `CCC1SC2=NC(C)=C(C(=O)OC)C(c3ccc(C)cc3)N2C1=O` (centres undefined), the inhibition is 7% (inactive).
For `O=C(c1ccc2c(c1)OCO2)N1CCNc2ccccc2C1`, the inhibition is 0% (inactive).
Turning to `Cc1ccc(S(=O)(=O)NCCSc2nnnn2-c2ccc(C(N)=O)cc2)cc1`, the inhibition is 0% (inactive).
In the case of `O=C(CN1C(=O)COc2ccccc21)N(Cc1cccnc1)Cc1ccccc1F`, the inhibition is 0% (inactive).
To `CCCc1cc(N2CCCC2)n2nc(C)c(-c3ccccc3)c2n1` belongs 0% (inactive); to `O=C(Cn1nnc(-c2cccs2)n1)OC1CCCCC1`, 4% (inactive).
For `COc1ccccc1OCCCCNCCO`, the inhibition is 0% (inactive).
In the case of `Cc1cccc(-n2ncc3c(N)ncnc32)c1`, the inhibition is 3% (inactive).
Take `C=C(C)Cn1c(CCCNC(=O)C(C)(C)C)nc2ccccc21`: the inhibition was 0% (inactive).
`CC(C(=O)OCn1nnc2ccccc2c1=O)N1C(=O)c2ccccc2C1=O` (centres undefined): the inhibition is 0% (inactive).
With `Cc1ccc2c(CNCc3ccco3)cc(=O)oc2c1`, the inhibition is 0% (inactive).
For `COc1cc(C2C(C(=O)c3ccc(C)o3)=C(O)C(=O)N2c2cc(C)on2)cc(Br)c1O` (centres undefined), the inhibition is 0% (inactive).
For the molecule `COc1ccccc1C1c2c(oc3ccc(Cl)cc3c2=O)C(=O)N1c1cc(C)on1` (centres undefined), the inhibition was 0% (inactive).
Turning to `Cc1noc(/C=C/N(C)C)c1S(=O)(=O)N1CCc2ccccc21`, the inhibition is 0% (inactive).
To `O=C(Cc1ccccc1)N1CCCC(c2nc(-c3cccs3)no2)C1` (centres undefined) belongs 0% (inactive).
